Key:
Assay in all cases: DAPPL (digital affinity profiling via proximity ligation, sequencing); 10 mM Tris-HCl pH 7.5, 50 mM NaCl, 1 mM DTT, 4% glycerol, room temperature, 30 min; GST-TFs on glutathione beads, 16-mer random dsDNA library, 0.1% formaldehyde crosslink after washing; high values mean tight binding
Conditions in all cases: protein: recombinant; tags: N-terminal GST; dsDNA, one strand shown
[1] = biological target: T1, ELK1 (Homo sapiens, UniProt P19419 1-428)
T1 sequence: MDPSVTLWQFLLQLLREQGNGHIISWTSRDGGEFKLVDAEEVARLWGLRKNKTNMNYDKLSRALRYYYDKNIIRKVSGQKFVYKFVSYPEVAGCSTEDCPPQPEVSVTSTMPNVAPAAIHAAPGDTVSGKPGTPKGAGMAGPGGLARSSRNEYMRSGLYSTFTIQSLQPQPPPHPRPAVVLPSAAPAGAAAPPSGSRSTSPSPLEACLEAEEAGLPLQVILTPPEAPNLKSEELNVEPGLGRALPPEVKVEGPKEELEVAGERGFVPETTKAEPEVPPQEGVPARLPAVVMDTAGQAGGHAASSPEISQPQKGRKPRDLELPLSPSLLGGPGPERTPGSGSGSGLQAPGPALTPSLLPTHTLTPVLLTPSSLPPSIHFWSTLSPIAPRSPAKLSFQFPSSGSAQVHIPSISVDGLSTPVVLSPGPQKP
How it was run: (§1)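 A tag-only sample was pooled with DNA-barcoded human transcription factors that had been expressed in yeast as GST fusions and captured on glutathione beads. The pools were incubated for 30 min at room temperature with 200 nmole of a random double-stranded 16-mer DNA library in Tris/NaCl/DTT/glycerol buffer, then washed, crosslinked with 0.1% formaldehyde, proximity-ligated (BsaI/T4 ligase, 1 h, 37 °C), PCR-amplified and sequenced on an Illumina NextSeq500. Binding signal is each hexamer's read frequency for a factor divided by its frequency for the tag-only sample.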

[2] = biological target: T2, GABPA (Homo sapiens, UniProt Q06546 1-454)
T2 sequence: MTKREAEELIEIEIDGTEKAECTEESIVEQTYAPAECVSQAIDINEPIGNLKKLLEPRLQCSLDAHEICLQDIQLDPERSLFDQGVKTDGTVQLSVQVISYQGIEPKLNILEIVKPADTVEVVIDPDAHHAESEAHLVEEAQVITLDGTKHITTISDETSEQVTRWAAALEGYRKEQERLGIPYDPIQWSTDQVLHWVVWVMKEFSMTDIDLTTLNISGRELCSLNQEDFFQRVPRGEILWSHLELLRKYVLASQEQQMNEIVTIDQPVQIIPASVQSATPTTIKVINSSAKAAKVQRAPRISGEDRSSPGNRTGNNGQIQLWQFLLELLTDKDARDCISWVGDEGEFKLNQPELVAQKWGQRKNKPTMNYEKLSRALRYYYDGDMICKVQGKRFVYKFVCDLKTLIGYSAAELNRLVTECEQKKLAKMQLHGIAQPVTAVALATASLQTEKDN
How it was run: as §1

[3] = biological target: T3, ERG (Homo sapiens, UniProt P11308 1-479)
T3 sequence: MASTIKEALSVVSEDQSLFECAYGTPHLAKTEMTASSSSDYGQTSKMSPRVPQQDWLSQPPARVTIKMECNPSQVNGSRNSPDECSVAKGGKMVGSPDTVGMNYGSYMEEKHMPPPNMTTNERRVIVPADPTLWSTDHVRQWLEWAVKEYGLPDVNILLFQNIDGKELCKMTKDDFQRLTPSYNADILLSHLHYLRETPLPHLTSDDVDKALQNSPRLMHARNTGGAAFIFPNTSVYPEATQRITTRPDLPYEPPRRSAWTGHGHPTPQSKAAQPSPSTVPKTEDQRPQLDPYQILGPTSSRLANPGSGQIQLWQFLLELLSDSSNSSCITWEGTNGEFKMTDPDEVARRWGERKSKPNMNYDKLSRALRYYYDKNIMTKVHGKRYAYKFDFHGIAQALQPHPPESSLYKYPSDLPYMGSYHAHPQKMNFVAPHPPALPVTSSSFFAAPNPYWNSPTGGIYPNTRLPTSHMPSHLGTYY
How it was run: as §1

[4] = biological target: ELF1 (Homo sapiens, UniProt P32519 1-619)
Sequence of ELF1 (P32519 whole entry): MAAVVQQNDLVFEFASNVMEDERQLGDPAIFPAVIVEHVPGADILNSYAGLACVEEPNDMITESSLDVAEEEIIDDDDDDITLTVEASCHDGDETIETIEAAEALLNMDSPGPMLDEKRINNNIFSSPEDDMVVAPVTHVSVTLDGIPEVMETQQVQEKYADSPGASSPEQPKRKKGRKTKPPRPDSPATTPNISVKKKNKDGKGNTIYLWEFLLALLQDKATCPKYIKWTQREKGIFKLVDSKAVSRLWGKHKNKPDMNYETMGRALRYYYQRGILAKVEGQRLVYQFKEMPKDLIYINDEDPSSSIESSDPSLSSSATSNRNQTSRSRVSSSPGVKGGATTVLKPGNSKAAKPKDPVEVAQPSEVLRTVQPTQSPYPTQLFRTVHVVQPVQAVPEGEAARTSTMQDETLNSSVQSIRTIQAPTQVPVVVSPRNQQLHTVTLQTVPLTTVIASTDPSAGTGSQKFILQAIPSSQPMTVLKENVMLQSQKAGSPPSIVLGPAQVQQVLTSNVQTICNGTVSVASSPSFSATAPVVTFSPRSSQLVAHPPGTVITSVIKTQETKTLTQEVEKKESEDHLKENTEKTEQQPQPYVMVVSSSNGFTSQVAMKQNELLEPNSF
How it was run: as §1

[5] = biological target: T4, EHF (Homo sapiens, UniProt Q9NZC4 1-300)
T4 sequence: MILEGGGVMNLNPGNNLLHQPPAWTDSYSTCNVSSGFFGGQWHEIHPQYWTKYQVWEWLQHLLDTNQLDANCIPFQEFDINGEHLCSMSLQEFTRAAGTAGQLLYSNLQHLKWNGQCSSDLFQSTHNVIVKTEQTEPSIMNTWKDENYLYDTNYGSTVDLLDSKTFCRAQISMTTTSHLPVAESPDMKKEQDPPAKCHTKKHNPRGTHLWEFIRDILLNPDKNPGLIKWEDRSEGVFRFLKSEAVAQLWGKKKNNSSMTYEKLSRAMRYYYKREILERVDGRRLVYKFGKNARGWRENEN
How it was run: as §1

[6] = biological target: SPIB (Homo sapiens, UniProt Q01892 1-262)
Sequence of SPIB (Q01892 whole entry): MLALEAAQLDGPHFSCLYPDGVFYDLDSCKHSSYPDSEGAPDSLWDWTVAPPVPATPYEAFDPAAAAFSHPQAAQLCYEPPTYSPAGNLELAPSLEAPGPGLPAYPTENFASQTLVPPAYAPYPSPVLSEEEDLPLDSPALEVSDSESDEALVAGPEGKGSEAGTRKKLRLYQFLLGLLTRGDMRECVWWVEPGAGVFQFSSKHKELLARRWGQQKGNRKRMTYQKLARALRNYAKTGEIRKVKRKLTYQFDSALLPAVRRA
How it was run: as §1

[7] = biological target: T5, FEV (Homo sapiens, UniProt Q99581 1-238)
T5 sequence: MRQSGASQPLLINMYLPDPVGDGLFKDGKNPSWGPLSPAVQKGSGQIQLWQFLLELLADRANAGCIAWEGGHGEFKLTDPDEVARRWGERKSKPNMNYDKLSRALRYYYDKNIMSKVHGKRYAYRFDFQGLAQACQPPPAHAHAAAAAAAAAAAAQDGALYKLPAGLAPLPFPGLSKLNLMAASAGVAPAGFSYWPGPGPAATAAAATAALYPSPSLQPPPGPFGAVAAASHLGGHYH
How it was run: as §1

[8] = biological target: ETV5 (Homo sapiens, UniProt P41161 1-510)
Sequence of ETV5 (P41161 whole entry): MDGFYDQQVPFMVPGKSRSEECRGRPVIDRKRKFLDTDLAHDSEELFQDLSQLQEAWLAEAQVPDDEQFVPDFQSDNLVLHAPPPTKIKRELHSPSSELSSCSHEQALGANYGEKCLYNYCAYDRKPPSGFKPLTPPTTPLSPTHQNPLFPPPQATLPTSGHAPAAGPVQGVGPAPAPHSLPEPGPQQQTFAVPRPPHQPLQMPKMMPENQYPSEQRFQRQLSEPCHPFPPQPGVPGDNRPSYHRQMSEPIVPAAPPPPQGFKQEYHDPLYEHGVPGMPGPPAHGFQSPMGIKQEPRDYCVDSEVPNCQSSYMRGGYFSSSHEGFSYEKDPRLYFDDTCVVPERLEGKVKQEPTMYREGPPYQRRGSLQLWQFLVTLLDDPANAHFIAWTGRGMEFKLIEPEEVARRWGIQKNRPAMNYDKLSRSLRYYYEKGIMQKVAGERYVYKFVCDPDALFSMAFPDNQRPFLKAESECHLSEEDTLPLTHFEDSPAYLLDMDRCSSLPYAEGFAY
How it was run: as §1

[9] = biological target: ELF4 (Homo sapiens, UniProt Q99607 1-663)
Sequence of ELF4 (Q99607 whole entry): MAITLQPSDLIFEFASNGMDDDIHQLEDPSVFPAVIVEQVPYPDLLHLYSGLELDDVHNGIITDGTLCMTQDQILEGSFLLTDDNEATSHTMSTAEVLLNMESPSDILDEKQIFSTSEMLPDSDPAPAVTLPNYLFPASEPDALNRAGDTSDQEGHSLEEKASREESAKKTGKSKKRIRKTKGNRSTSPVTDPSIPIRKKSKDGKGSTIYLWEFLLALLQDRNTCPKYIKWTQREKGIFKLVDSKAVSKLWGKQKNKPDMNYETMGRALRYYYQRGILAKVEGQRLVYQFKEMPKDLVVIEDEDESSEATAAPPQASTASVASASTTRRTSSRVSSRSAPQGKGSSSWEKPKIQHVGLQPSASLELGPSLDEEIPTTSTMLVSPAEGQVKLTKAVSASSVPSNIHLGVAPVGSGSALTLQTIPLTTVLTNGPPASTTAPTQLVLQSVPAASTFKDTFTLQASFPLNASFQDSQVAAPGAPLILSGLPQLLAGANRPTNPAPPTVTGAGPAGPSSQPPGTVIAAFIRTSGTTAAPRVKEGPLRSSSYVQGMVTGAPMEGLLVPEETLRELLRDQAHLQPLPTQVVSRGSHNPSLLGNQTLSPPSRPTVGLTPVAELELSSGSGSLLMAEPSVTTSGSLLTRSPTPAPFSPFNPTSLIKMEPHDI
How it was run: as §1

[10] = biological target: T6, ELK4 (Homo sapiens, UniProt P28324-2 1-405)
T6 sequence: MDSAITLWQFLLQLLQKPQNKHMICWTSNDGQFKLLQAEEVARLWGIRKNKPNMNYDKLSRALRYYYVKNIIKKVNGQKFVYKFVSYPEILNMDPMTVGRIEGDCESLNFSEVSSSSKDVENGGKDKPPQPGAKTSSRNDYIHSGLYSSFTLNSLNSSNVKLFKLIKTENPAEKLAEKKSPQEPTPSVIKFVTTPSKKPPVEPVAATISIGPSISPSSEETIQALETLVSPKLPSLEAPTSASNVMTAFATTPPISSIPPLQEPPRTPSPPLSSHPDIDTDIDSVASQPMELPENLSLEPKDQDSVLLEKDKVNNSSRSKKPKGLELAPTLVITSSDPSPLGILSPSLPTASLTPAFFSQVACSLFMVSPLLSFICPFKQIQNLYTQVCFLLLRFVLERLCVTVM
How it was run: as §1

GCTATC
binding signal [1]: 1.07 fold enrichment (6-mer frequency, TF over GST control) | binding signal [2]: 1.1 fold enrichment (6-mer frequency, TF over GST control) | binding signal [3]: 1.13 fold enrichment (6-mer frequency, TF over GST control) | binding signal [4]: 1.14 fold enrichment (6-mer frequency, TF over GST control) | binding signal [5]: 1.14 fold enrichment (6-mer frequency, TF over GST control) | binding signal [6]: 1.1 fold enrichment (6-mer frequency, TF over GST control) | binding signal [7]: 1.08 fold enrichment (6-mer frequency, TF over GST control) | binding signal [8]: 1.09 fold enrichment (6-mer frequency, TF over GST control) | binding signal [9]: 1.14 fold enrichment (6-mer frequency, TF over GST control) | binding signal [10]: 1.13 fold enrichment (6-mer frequency, TF over GST control)
